Entries with a potency or affinity are not part of this list. Calls of active or inactive are those of the source.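 The calls were made as follows: active = dose curve could be fitted and remaining uptake under 40% of control at 33.3 µM; inactive = the rest.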
Molecular target: High affinity choline transporter 1 (Homo sapiens) (UniProt Q9GZV3)
Test: choline transporter CHT inhibition potency – cell-based, 3H-choline uptake, radioactive, HEK293 CHT LV-AA, orthogonal assay for CHT inhibitor project, dose response (AID 651756)

Chain of High affinity choline transporter 1 (Homo sapiens) (Q9GZV3 whole entry, looked up): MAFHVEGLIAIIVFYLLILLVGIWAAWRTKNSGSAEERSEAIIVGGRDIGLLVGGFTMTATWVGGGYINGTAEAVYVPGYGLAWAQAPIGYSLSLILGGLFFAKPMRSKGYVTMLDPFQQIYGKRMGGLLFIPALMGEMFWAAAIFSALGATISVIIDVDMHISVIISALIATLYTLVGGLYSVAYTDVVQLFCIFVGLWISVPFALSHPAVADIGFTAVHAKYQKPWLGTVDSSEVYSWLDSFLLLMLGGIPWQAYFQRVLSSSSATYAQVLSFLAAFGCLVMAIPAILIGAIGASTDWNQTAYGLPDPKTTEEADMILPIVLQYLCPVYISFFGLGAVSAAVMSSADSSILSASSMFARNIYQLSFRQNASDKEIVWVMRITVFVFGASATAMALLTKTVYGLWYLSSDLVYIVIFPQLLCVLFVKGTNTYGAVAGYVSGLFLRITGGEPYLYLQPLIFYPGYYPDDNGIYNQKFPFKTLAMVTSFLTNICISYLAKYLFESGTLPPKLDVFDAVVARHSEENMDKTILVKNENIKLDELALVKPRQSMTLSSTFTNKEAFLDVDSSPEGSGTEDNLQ

SMILES | outcome
Cc1ccc(C(=O)Nc2ccc(S(=O)(=O)Nc3ccccn3)cc2)c(C)c1 | inactive
O=C(Nc1ccc(S(=O)(=O)Nc2ccccn2)cc1)c1ccc(Cl)cc1 | inactive
O=C(Nc1ccc(S(=O)(=O)Nc2ccccn2)cc1)c1cccc(Cl)c1 | inactive
O=C(Nc1ccc(S(=O)(=O)Nc2ccccn2)cc1)c1cccc(-c2ccccc2)c1 | inactive
O=C(Nc1ccc(S(=O)(=O)Nc2ccccn2)cc1)c1ccccc1-c1ccccc1 | inactive
COc1cc(C)ccc1C(=O)Nc1ccc(S(=O)(=O)Nc2ccccn2)cc1 | inactive
O=C(Nc1ccc(S(=O)(=O)Nc2ccccn2)cc1)c1cccc2ccccc12 | inactive
Cc1c(C(=O)Nc2ccc(S(=O)(=O)Nc3ccccn3)cc2)cccc1[N+](=O)[O-] | inactive
Cc1ccc(C(=O)Nc2ccc(S(=O)(=O)Nc3ccccn3)cc2)cc1 | inactive
Cc1cc(C)c(C(=O)Nc2ccc(S(=O)(=O)Nc3ccccc3)cc2)c(C)c1 | inactive
O=C1CC(c2ccccc2)C(=O)N1c1ccc(S(=O)(=O)Nc2ccccn2)cc1 (stereo not drawn) | inactive
O=C(Nc1ccc(S(=O)(=O)Nc2ccccn2)cc1)c1ccc(C(F)(F)F)cc1 | inactive
Cc1cccc(C(=O)Nc2ccc(S(=O)(=O)Nc3ccccn3)cc2)c1 | inactive
O=C(Nc1ccc(S(=O)(=O)Nc2ccccn2)cc1)c1ccc2c(c1)CCCC2 | inactive
CC1(c2ccccc2)CC(=O)N(c2ccc(S(=O)(=O)Nc3ccccn3)cc2)C1=O (stereo not drawn) | inactive
O=C1c2ccccc2C(=O)N1c1ccc(S(=O)(=O)Nc2ccccn2)cc1 | inactive
Cc1cccc(C(=O)Nc2ccc(S(=O)(=O)Nc3ccccn3)cc2)c1C | inactive
Cc1ccc(C(=O)Nc2ccc(S(=O)(=O)Nc3ccccn3)cc2)c2ccccc12 | inactive
O=C1c2cccc(Cl)c2C(=O)N1c1ccc(S(=O)(=O)Nc2ccccn2)cc1 | inactive
O=C1c2cccc(F)c2C(=O)N1c1ccc(S(=O)(=O)Nc2ccccn2)cc1 | inactive
Cc1ccccc1C(=O)Nc1ccc(S(=O)(=O)Nc2ccccn2)cc1 | inactive
Cc1cc(F)ccc1C(=O)Nc1ccc(S(=O)(=O)Nc2ccccn2)cc1 | inactive
O=C(Nc1ccc(S(=O)(=O)Nc2ccccn2)cc1)c1ccc(Cc2ccccc2)cc1 | inactive
O=C1CC2(CCCCC2)C(=O)N1c1ccc(S(=O)(=O)Nc2ccccn2)cc1 | inactive
Cc1cc(C)c(C(=O)Nc2ccc(S(=O)(=O)N(C)c3ccccn3)cc2)c(C)c1 | inactive
O=C(Nc1ccc(S(=O)(=O)Nc2ccccn2)cc1)c1cccc(C(F)(F)F)c1 | inactive
O=C1c2ccc(Cl)cc2C(=O)N1c1ccc(S(=O)(=O)Nc2ccccn2)cc1 | inactive
O=C1C(c2ccccc2)C(c2ccccc2)C(=O)N1c1ccc(S(=O)(=O)Nc2ccccn2)cc1 (stereo not drawn) | inactive

Reference: PubChem BioAssay AID651756 (Johns Hopkins Ion Channel Center, 2012)
